Cav3 T inh – blocks human Cav3.2 T-type calcium channel; O95180; Cav3.2-expressing cells, Fluo-4 calcium fluorescence FDSS; active compounds read low; B-score at 10 µM; 100,000 tested, 4% active;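 active = single-dose well whose peak fluorescence ratio is a statistical outlier from its plate by either plate-standardised score or position-corrected B-score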
CYP2C9 inhib – inhibitors of human CYP2C9. P11712. CYP2C9 Supersomes, luciferin-H conversion, luminescence. inhibition, % at 5 µM. 96,000 tested, 20% active. AID 777;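 active = blocking of liver enzyme CYP2C9 beyond about 50% at 5 µM, limit read from the data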
CYP2C9 act – increases human cytochrome P450 2C9 activity; recombinant CYP2C9, luciferin-H conversion, luminescence; active compounds read high; factor 1 = untreated enzyme, 0 = blocked; 96,000 tested, 1.4% active; P11712; activation factor at 5 µM; AID 1024;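 active = activation factor of 2 or more for CYP2C9 at a 5 µM dose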;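 also: 0 = sulfaphenazole-blocked wells and 1 = vehicle-only wells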
CYP2C19 act – cytochrome P450 2C19 (human) activation | activation factor at 5 µM | P33261 | 96,000 tested, under 10 active | recombinant CYP2C19, luciferin-H EGE luminescence; active compounds read high; 0 = fully inhibited enzyme, 1 = untreated enzyme;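 active = activation factor of at least 2 at 5 µM in the primary screen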;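 also: 0 = wells with 2.5 mM tranylcypromine and 1 = vehicle-only wells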
CYP2C19 inhib – blocks human cytochrome P450 2C19; P33261; CYP2C19 Supersomes, luciferin-H EGE luminescence, 30 min; inhibition, % at 5 µM; 96,000 tested, 21% active;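 active = CYP2C19 inhibition above a set limit at 5 µM in the primary screen, cut at about 50% in these data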;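 also: plate controls were negative control wells for no effect and 2.5 mM tranylcypromine positive control for full effect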
Active calls of the source: *. A selection: hits, their analogues and other compounds. The true share with any hit is near 27%.

How did Cc1ccc(C2CC(c3cccs3)=NN2C(=O)CSC2=NN3CCCC(=O)N=C3S2)cc1 (stereo unspecified) do in these assays?
Cav3 T inh: -1.1; CYP2C9 inhib: 82*; CYP2C9 act: 0.2; CYP2C19 act: 0.1; CYP2C19 inhib: 91*

Results for c1ccc(-n2c(Cc3cccnc3)nc3cnccc32)cc1 ?
Cav3 T inh: 0.35

How did CCCCN(CC)S(=O)(=O)c1ccc(C(=O)Nc2nnc(CSC)o2)cc1 do in these assays?
Cav3 T inh: -1.2; CYP2C9 inhib: 82*; CYP2C9 act: 0.2; CYP2C19 act: 1; CYP2C19 inhib: -4

Results for O=P(O)(CCCCP(=O)(O)CCc1ccccc1)CCc1ccccc1 ?
CYP2C9 inhib: -12; CYP2C9 act: 1.1; CYP2C19 act: 1.1; CYP2C19 inhib: -14

What do the screens show for `Cc1ccccc1S(=O)(=O)Oc1ccccc1C(=O)Oc1ccccc1`?
CYP2C9 inhib: 50*; CYP2C9 act: 0.5; CYP2C19 act: 0.6; CYP2C19 inhib: 42

How did COC(=O)C(Cc1cnc(Cl)s1)(C(=O)OC)c1ccc(C(F)(F)F)cc1[N+](=O)[O-] do in these assays?
Cav3 T inh: -8.6*; CYP2C9 inhib: 51*; CYP2C9 act: 0.5; CYP2C19 act: 0.1; CYP2C19 inhib: 87*

What do the screens show for `O=C(CSc1ccc(Cl)cc1)Nc1ccc(NC(=O)c2ccco2)cc1`?
Cav3 T inh: 0.55; CYP2C9 inhib: 12; CYP2C9 act: 0.9; CYP2C19 act: 0.8; CYP2C19 inhib: 16

Results for CN1CCN(c2ncnc3c2[nH]c2ccc(F)cc23)CC1 ?
Cav3 T inh: 0.73; CYP2C9 inhib: 9; CYP2C9 act: 0.9; CYP2C19 act: 0.9; CYP2C19 inhib: 10

How did O=C(/C=C/c1ccccc1)NCCSc1ccc(Cl)cc1 do in these assays?
Cav3 T inh: -4.3*; CYP2C9 inhib: -53; CYP2C9 act: 1.5; CYP2C19 act: 0.9; CYP2C19 inhib: 15

How did O=C(Nc1nncs1)C1(c2ccccc2)CCCC1 do in these assays?
Cav3 T inh: 0.35; CYP2C9 inhib: 41; CYP2C9 act: 0.6; CYP2C19 act: 1; CYP2C19 inhib: 5

How did CCOc1ccc(N=C(NC#N)SC)cc1 do in these assays?
Cav3 T inh: 0.19; CYP2C9 inhib: 25; CYP2C9 act: 0.7; CYP2C19 act: 0.3; CYP2C19 inhib: 70*

Results for COc1ccc(C2=NN(C(C#N)c3ccc(OC)c(OC)c3)C(c3ccccc3)C2)cc1 (stereo unspecified) ?
Cav3 T inh: -1.7; CYP2C9 inhib: 68*; CYP2C9 act: 0.3; CYP2C19 act: 0.6; CYP2C19 inhib: 42

How did COc1ccc(C(C)(C)C)cc1NC(=O)c1cncc(Br)c1 do in these assays?
Cav3 T inh: -0.41; CYP2C9 inhib: 28; CYP2C9 act: 0.7; CYP2C19 act: 0.8; CYP2C19 inhib: 19

Results for O=C(Nc1ccc(S(=O)(=O)N2CCCCCC2)cc1)c1ccc(Br)o1 ?
Cav3 T inh: -3.2*; CYP2C9 inhib: 45; CYP2C9 act: 0.6; CYP2C19 act: 0.8; CYP2C19 inhib: 25

What do the screens show for `COC(=O)C(CC(C)C)N1CCC(=O)c2ccccc2S1(=O)=O` (stereo unspecified)?
Cav3 T inh: 0.17

What do the screens show for `COC(=O)c1[nH]c2cc(OC)ccc2c1NC(=O)c1nonc1C`?
Cav3 T inh: 0.014; CYP2C9 inhib: 14; CYP2C9 act: 0.9; CYP2C19 act: 1; CYP2C19 inhib: -2

How did CC(=O)Nc1ccc(SCC(=O)OCC(=O)NC(=O)NCc2ccco2)cc1 do in these assays?
CYP2C9 inhib: 66*; CYP2C9 act: 0.3; CYP2C19 act: 0.8; CYP2C19 inhib: 20

What do the screens show for `CCOC(=O)N1CCC2(CC1)C(C#N)=C(N)Oc1c2sc2nc(C)cc(C)c12`?
Cav3 T inh: 0.33; CYP2C9 inhib: 47; CYP2C9 act: 0.5; CYP2C19 act: 0.5; CYP2C19 inhib: 46

What do the screens show for `CC1(C)Cc2c(c(N3CCOCC3)nc3sc4c(NCc5ccco5)nnnc4c23)CS1`?
Cav3 T inh: 1.3; CYP2C9 inhib: 93*; CYP2C9 act: 0.1; CYP2C19 act: 0.4; CYP2C19 inhib: 61*

What do the screens show for `CCOc1cc(NC(=S)Nc2cccc(OC)c2)c(OCC)cc1NC(=O)C(C)C`?
Cav3 T inh: 0.66; CYP2C9 inhib: 14; CYP2C9 act: 0.9; CYP2C19 act: 1; CYP2C19 inhib: 4

Source: PubChem BioAssay
